# Screening results: PubChem, National Center for Advancing Translational Sciences (NCATS)
# A selection: hits, their analogues and other compounds. The true share with any hit is near 9.3%.
# Vaccinia mCherry – inhibitors of vaccinia virus infection (mCherry reporter signal); Potency, µM (titrated, usually from 36.5 µM), without a hit: at the top dose activity change, negative = inhibition, hits mostly inhibitors; Vaccinia virus mCherry reporter infection, fluorescence; actives 0.63% (n = 310,000); AID 720579; calls by dose curve; tested in A549 cells; also: potency is read from the fitted curve at half-maximal effect; nearly all actives have a fitted effect of over 35% in size
# FMDV antiviral – blocks foot and mouth disease virus; FMDV antiviral cell-based qHTS; Potency, µM (doses to about 57.9 µM), for the others: at the top dose activity change, negative = inhibition, usual class: inhibitors; actives 1.2% (n = 410,000); AID 1159524; calls by dose curve; tested in HEK293T cells; also: read-out not given here; potency is read from the fitted curve at half-maximal effect; nearly all actives have a fitted effect of over 45% in size
# Sm TGR block – inhibitors of Schistosoma mansoni thioredoxin glutathione reductase; purified TGR, DTNB reduction, TNB absorbance 405 nm; Potency, µM (doses to about 114 µM), without a hit: at the highest dose activity change, negative = inhibition, actives largely listed as inhibitors; Q962Y6; actives 3% (n = 360,000); AID 485364; also: potency is read from the fitted curve at half-maximal effect; nearly all actives have a fitted effect of over 60% in size
#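 First, TGR (20 nM dispensed) and NADPH were mixed with compound. Second, a 15 min room-temperature incubation followed. Third, further NADPH and then DTNB were added to start the reaction. Finally, TNB absorbance was monitored kinetically.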
# VACV Venus inh – inhibitors of vaccinia virus (Venus reporter). Vaccinia virus Venus reporter expression, fluorescence. Potency, µM (series often up to 36.5 µM), without a hit: at the top dose activity change, negative = inhibition, usual class: inhibitors. actives 0.46% (n = 330,000). AID 720580; calls by dose curve; tested in A549 cells; also: potency is read from the fitted curve at half-maximal effect; nearly all actives have a fitted effect of over 30% in size
# HCV inhibitor – HCV inhibition | Potency, µM (series often up to 41.8 µM), inactives show at the top dose activity change, negative = inhibition, hits mostly inhibitors | actives 3.4% (n = 340,000) | Huh7.5.1 HCVcc-Cre infection, luciferase reporter, 44 h; also: potency is read from the fitted curve at half-maximal effect
#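 Compounds are dispensed onto cells plated 4 h earlier at 1,000 per well, with HCVcc-Cre virus (about 0.5 moi) added next. Following 44 h of culture, luminescent signal is measured for 15 sec after 15 min with substrate at room temperature.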
# HCMV antiviral – inhibitors of human cytomegalovirus; AID 1259415; HFF cells, HCMV-luciferase reporter, 72 h; hits give low values; activity change, negative = inhibition, % at 57.5 µM; actives 4.5% (n = 410,000); in the data active = activity change below about -60%; inconclusive = no clear call, values can overlap the other calls; inactive = above about -39%
#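 Steps: HFFs plated, 16 h 37C; compounds added; HCMV-luciferase added to MOI 1 PFU/cell; 72 h 37C; OneGlo reagent, 5 min room temperature; luminescence read, normalized to controls.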
# * = called active by the depositor; i = inactive; ? = inconclusive; nt = not tested or not shown; [ ] = another dose, or the depositor's remark. Unless noted, calls follow the shape of the dose curve; as a rule, active = well fitted curve in the direction sought with a large enough effect; inconclusive = small, poorly fitted or top-dose-only effect, or another doubt; inactive = no such curve, though single readings can be large; an effect the other way counts as inactive or inconclusive. % is scaled to controls: 0 for no effect and ±100 for the full control effect.
SMILES,Vaccinia mCherry,FMDV antiviral,Sm TGR block,VACV Venus inh,HCV inhibitor,HCMV antiviral
O=C(Nc1ccc(N2CCCCC2)cc1)c1ccc2c(c1)OCCO2,nt,-21.6%,-14.5%,nt,?,-91.1*
Cc1ccc2c(=O)cc(C(=O)Nc3sc4c(c3C(=O)NCc3cccnc3)CCCC4)oc2c1C,-6.6%,-16.0%,-1.5%,-7.5%,nt,16.4
Cc1nnsc1SCC(=O)O,-14.5%,11.9%,3.9%,-12.9%,21.0%,-98.9*
CC(SCc1ccccc1)C(=O)Nc1ccc(F)cc1 (stereo unspecified),-23.0%,-15.0%,-5.6%,5.2%,-2.6%,?
COc1cccc(/C=N/Nc2nc(Nc3ccccc3)nc(-n3nc(C)cc3C)n2)c1O,nt,-23.2%,1.0%,?,8.91µM*,59.0
CCOC(=O)c1csc(NC(=O)c2ccc(S(=O)(=O)N(C)C)cc2)n1,-25.6%,nt,-27.5%,-11.5%,-13.9%,-63.2*
Cc1onc(-c2c(F)cccc2Cl)c1C(=O)NCc1ccccc1,nt,-24.2%,5.3%,nt,14.0%,-3.9
Cc1ccc(CCNc2ncnc3onc(C)c23)cc1,-24.9%,?,1.0%,-13.5%,nt,?
CCOC(=O)c1c(NC(=O)CSc2nnc(C)s2)sc2c1CCCCC2,?,?,-23.4%,-24.0%,10µM*,13.3
Cc1noc(C)c1COc1cccc(C(=O)Nc2ccc(Br)cc2F)c1,?,-25.5%,nt,?,2.82µM*,12.4
O=C(O)COc1cccc(/C=C2/SC(=S)N(Cc3ccccc3)C2=O)c1,-8.8%,4.5%,-4.5%,-3.1%,-1.5%,-33.3
CCOC(=O)[C@]12CCCC=C1N(Cc1cccc3ccccc13)C(=O)[C@H](CC(=O)N1CCOCC1)C2,13.3%,-13.0%,nt,-12.3%,nt,-6.7
O=C(O)c1ccccc1-c1ccccc1C(=O)NCc1ccco1,nt,9.9%,50.1µM*,nt,9.5%,-7.8
CCCCCCc1cc2cc(C(=O)Nc3ccccc3)c(=O)oc2cc1O,i,?,-7.4%,-10.2%,4.47µM*,-100.1*
CS(=O)(=O)c1nc(S(=O)(=O)c2ccc(Cl)cc2)c(N2CCOCC2)s1,-27.5%[7.34 µM],7.4%,-32.8%,-8.9%[7.34 µM],-7.1%,?
N=c1oc2ccc(Br)cc2cc1C(=O)NCc1ccccc1,i,3.9%,-3.9%,-4.8%,nt,-0.6
Cc1ccc(C)c(N(CC(=O)NCCc2ccccc2)C(=O)CCC(=O)Nc2ccccn2)c1,-4.3%,14.5%,-10.3%,-1.3%,?,-8.5
CC1CC(Nc2ccccc2)=CC(=O)O1 (stereo unspecified),i[1.46 µM],0.0%,1.3%,-12.1%,20.1%,-1.2
CC(=O)CCC(=O)N1CCC(n2c(C3CCCO3)nc3cc(C(F)(F)F)ccc32)CC1 (stereo unspecified),-7.2%,-8.6%,nt,-28.9%,nt,nt
O=C(c1ccco1)N(Cc1cccc(F)c1)C1CCS(=O)(=O)C1 (stereo unspecified),nt,-18.3%,-11.3%,nt,7.1%,10.2
CN(C)c1ccc(C=c2c3cc(O)ccc3n3c2cc(-c2ccccc2)[n+]3C)cc1,107.5%,-21.4%,nt,131.5%,?,-101.4*
C=C1C(=O)O[C@H]2[C@H]1[C@H](OC(=O)/C(C)=C\C)C[C@]1(CO1)[C@@H]1[C@H](OC(C)=O)C=C(C)[C@]21O,i,0.0%,nt,0.7%,-31.1%,-17.9
O=C(COC(=O)CCc1c[nH]c2ccccc12)Nc1ccccc1,-12.7%,-0.7%,1.0%,-3.4%,15.5%,-2.5
Cc1cc2nc(-c3cccnc3SCC(=O)NCc3ccco3)[nH]c2cc1C,i,35.2%,17.8µM*,-15.7%,-2.2%,162.8
CC(C)(C)c1ccc(C(=O)N2CCN(CCNC(=O)C(=O)NCc3ccc(Cl)cc3)CC2)cc1,-16.7%,-28.0%,-0.1%,?,11.2µM*,nt
SMILES,Vaccinia mCherry,FMDV antiviral,Sm TGR block,VACV Venus inh,HCV inhibitor,HCMV antiviral
Oc1ccc(O)c(Cc2nc3ccccc3s2)c1,?,-3.0%,50.1µM*,-1.8%,-5.6%,?
CCCC1C2C(=O)N(c3ccccc3)C(=O)C2ON1c1ccccc1 (stereo unspecified),nt,1.3%,3.4%,nt,2.3%,45.9
COc1cccc(/C=N/NC(=O)c2cc3c(OC)cccc3[nH]2)c1OC,-10.7%,?,3.9%,-14.0%,?,-32.9
CC(Oc1ccc(F)cc1)C(=O)Nc1sc2c(c1C(=O)NCc1cccnc1)CCCC2 (stereo unspecified),-25.3%,-19.0%,0.2%,-21.7%,2.51µM*,35.6
CCCOc1ccccc1C(=O)N(Cc1cccs1)C1CCS(=O)(=O)C1 (stereo unspecified),nt,0.0%,7.9%,-21.2%,1.3%,35.4
Cc1c(NC(=O)NC2CCCCC2)cccc1[N+](=O)[O-],nt,72.0%,9.4%,nt,3.3%,-19.7
COc1cccc2cc(C(=O)C3=C(O)C(=O)N(CCN4CCOCC4)C3c3cccc(Cl)c3)oc12 (stereo unspecified),nt,2.3%,-11.9%,nt,5.5%,nt
CC(=O)c1sc(NC(=O)c2cccc(C)c2)nc1C,-13.9%,22.9%,-4.9%,-5.2%,?,261.9
O=C(O)CN1C(=O)C(=O)N(Cc2c(F)cccc2Cl)C1=O,nt,-16.9%,6.3%,nt,4.9%,4.1
CCNc1c([N+](=O)[O-])ncn1C,nt,2.9%,4.1%,-18.0%,?,8.2
CCOC(=O)c1nc(S(C)(=O)=O)ncc1N1CCOCC1,-12.2%,nt,6.3%,-10.3%,3.2%,3.8
CC(C)C[C@@H](CN(C)N=O)N(C[C@H](Cc1ccccc1)N(CCc1ccccc1)N=O)N=O,i,-12.5%,39.8µM*,-14.1%,-18.8%,-20.0
